The results in this text go back to PubChem BioAssay (Tox21).

Results filed as inconclusive are left out. Active and inactive are the calls of the source. Calls follow the shape of the dose curve; as a rule, active = well fitted activation curve with a large enough effect in the repeat runs; inconclusive = weak or mixed curves; inactive = no such curve, though single readings can be large or run the other way.
% is scaled to controls: 0 for no effect and ±100 for the full control effect; potency is read from the fitted curve at half-maximal effect.

Nuclear receptor subfamily 1 group I member 2 (Rattus norvegicus), sequence (Q9R1A7 whole entry, looked up): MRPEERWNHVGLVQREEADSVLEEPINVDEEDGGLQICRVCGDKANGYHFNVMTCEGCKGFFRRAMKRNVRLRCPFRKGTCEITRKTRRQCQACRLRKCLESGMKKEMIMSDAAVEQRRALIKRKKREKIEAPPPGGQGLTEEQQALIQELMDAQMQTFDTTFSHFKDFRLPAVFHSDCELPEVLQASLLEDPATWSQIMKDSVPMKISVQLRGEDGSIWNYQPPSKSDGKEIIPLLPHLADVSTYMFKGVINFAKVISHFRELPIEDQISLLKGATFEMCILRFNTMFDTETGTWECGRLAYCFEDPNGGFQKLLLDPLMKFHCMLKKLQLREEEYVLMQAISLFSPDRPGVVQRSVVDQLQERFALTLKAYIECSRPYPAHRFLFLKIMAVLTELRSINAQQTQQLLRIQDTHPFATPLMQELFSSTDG

The assay has as its target Nuclear receptor subfamily 1 group I member 2 (Rattus norvegicus) (UniProt Q9R1A7). Briefly: Rat pregnane X receptor (rPXR) activation by small molecules, qHTS assay (AID 1346983). Also: nearly all actives have a fitted effect of over 20% in size. As to conditions: rPXR luciferase reporter cells, One-Glo luminescence, 24 h; max activation: hits give high values. In a few lines: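 Cell-based rPXR activation assay: rPXR cells, 2,000 per well, rested 5hr at 37 C, then exposed to compounds in DMSO for 24 hr at 37 C. Luciferase activity read by One-Glo luminescence after 30 min at room temperature.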
Background: In qHTS, concentration-response curves come from the screen itself.
As for `O=C1/C(=C\c2cccs2)CCC/C1=C\c1cccs1`, the Potency is 7.08 µM (active).

As to `CO[C@@H]1[C@@H](O[C@@H]2O[C@H](C)[C@@H](O[C@H]3C[C@@](C)(O)[C@@H](O)[C@H](C)O3)[C@H](N(C)C)[C@H]2O)[C@@H](CC=O)C[C@@H](C)[C@@H](O[C@@H]2CC[C@H](N(C)C)[C@@H](C)O2)/C=C/C=C/C[C@@H](C)OC(=O)C[C@H]1O`, the max activation was -4.61% (inactive).

With `CCC(=O)NCCC1CCc2ccc3c(c21)CCO3` (configuration not stated), the max activation is -2.75% (inactive).

Turning to `CC[C@@H]1/C=C(\C)C[C@H](C)C[C@H](OC)[C@H]2O[C@@](O)(C(=O)C(=O)N3CCCC[C@H]3C(=O)O[C@H](/C(C)=C/[C@@H]3CC[C@@H](Cl)[C@H](OC)C3)[C@H](C)[C@@H](O)CC1=O)[C@H](C)C[C@@H]2OC`, the max activation was -6.11% (inactive).

Consider `O=C(O)[C@H](CC(=O)N1C[C@H]2CCCC[C@H]2C1)Cc1ccccc1`, for which the max activation was -2.62% (inactive).

Consider `CC[C@@H](C(=O)[C@@H](C)[C@@H](O)[C@H](C)[C@@H]1O[C@@H]([C@@H](CC)C(=O)O)CC[C@@H]1C)[C@H]1O[C@]2(C=C[C@@H](O)[C@]3(CC[C@@](C)([C@H]4CC[C@](O)(CC)[C@H](C)O4)O3)O2)[C@H](C)C[C@@H]1C`, for which the max activation is -12.1% (inactive).

For `COC(=O)[C@H]1[C@H]2C[C@@H]3c4[nH]c5cc(OC)ccc5c4CCN3C[C@H]2C[C@@H](OC(=O)/C=C/c2cc(OC)c(OC)c(OC)c2)[C@@H]1OC`, the max activation was -2.27% (inactive).

For `COc1cc([C@@H]2c3cc4c(cc3C(O[C@@H]3O[C@@H]5COC(c6cccs6)O[C@H]5[C@H](O)[C@H]3O)C3COC(=O)[C@@H]32)OCO4)cc(OC)c1O` (some centres not stated), the Potency was 28.2 µM (active).

With `NC(=O)Oc1ccc(Cc2ccccc2)cc1`, the max activation is -0.809% (inactive).

Turning to `CC(C)(CO)[C@@H](O)C(=O)NCCC(=O)NCCSSCCNC(=O)CCNC(=O)[C@H](O)C(C)(C)CO`, the max activation is -1.96% (inactive).

As for `C#C[C@]1(O)CC[C@H]2[C@@H]3CCC4=C(CCC(=O)C4)[C@H]3CC[C@@]21C`, the max activation is 5.01% (inactive).

For `COCC(=O)Nc1cc(Sc2ccccc2)ccc1N=C(NC(=O)OC)NC(=O)OC`, the max activation is 86.6% (inactive).

In the case of `COc1ccc2c(c1)N(C[C@H](C)CN(C)C)c1ccccc1S2`, the max activation is -5.19% (inactive).

As to `COc1ccc2c(=O)c(C)c(-c3ccccc3)oc2c1CN(C)C`, the max activation was -1.96% (inactive).

Take `CCSc1ccc2c(c1)N(CCCN1CCN(C)CC1)c1ccccc1S2`: the max activation is -0.528% (inactive).

Turning to `S=C1SCN(Cc2ccccc2)CN1Cc1ccccc1`, the max activation was 2.55% (inactive).

With `CN(C)C=Nc1c(I)cc(I)c(CCC(=O)O)c1I`, the max activation is -2.71% (inactive).

For `CCOC(=O)Oc1c(OC)cc(C(=O)O[C@@H]2C[C@@H]3CN4CCc5c([nH]c6cc(OC)ccc56)[C@H]4C[C@@H]3[C@H](C(=O)OC)[C@H]2OC)cc1OC`, the max activation was -0.121% (inactive).

For `COC(=O)C1=C(C#N)NC(C)=C(C(=O)OC(C)C)C1c1cccc([N+](=O)[O-])c1` (configuration not stated), the Potency is 7.94 µM (active).

Regarding `CC(C)c1nc(N(C)S(C)(=O)=O)nc(-c2ccc(F)cc2)c1/C=C/C(O)CC(O)CC(=O)O` (configuration not stated), the max activation is 0.498% (inactive).

For the compound `CCC[C@@H]1C[C@@H](C(=O)N[C@@H]([C@H]2O[C@H](SC)[C@H](O)[C@@H](O)[C@H]2O)[C@H](C)Cl)N(C)C1`, the max activation is 7.71% (inactive).

For the compound `CO[C@H]1C=CO[C@@]2(C)Oc3c(C)c(O)c4c(O)c(c5c(nc6cc(C)ccn65)c4c3C2=O)NC(=O)/C(C)=C\C=C[C@H](C)[C@H](O)[C@@H](C)[C@@H](O)[C@@H](C)[C@H](OC(C)=O)[C@@H]1C`, the max activation was -6.53% (inactive).

For `N[C@H](CC(=O)O)C(=O)O`, the max activation was 2.19% (inactive).

`CN[C@@H]1[C@@H](O)[C@@H](O[C@@H]2[C@@H](O)[C@H](O[C@H]3O[C@H](CN)[C@@H](O)[C@H](O)[C@H]3O)[C@@H](N)C[C@H]2NC(=O)C(O)CN)OC[C@]1(C)O` (some centres not stated): the max activation was -5.41% (inactive).

With `CCOC(=O)C1=C[C@@H](OC(CC)CC)[C@H](NC(C)=O)[C@@H](N)C1`, the max activation is -4.38% (inactive).

In the case of `CC[N+](C)(C)Cc1ccccc1Br`, the max activation was -1.23% (inactive).

As for `CCCCCCOc1ccc(C(=N)N(CCCC)CCCC)c2ccccc12`, the max activation is -20.9% (inactive).

For the compound `CCc1ccc(S(=O)(=O)O)cc1`, the max activation is -0.665% (inactive).

For the compound `CC(C)C(=O)OCC(=O)[C@@]12O[C@H](C3CCCCC3)O[C@@H]1C[C@H]1[C@@H]3CCC4=CC(=O)C=C[C@]4(C)[C@H]3[C@@H](O)C[C@@]12C`, the Potency was 7.94 µM (active).

As for `C[C@]12CCC(=O)C=C1CC[C@@H]1[C@@H]2[C@@H](O)C[C@@]2(C)[C@H]1CC[C@]2(O)C(=O)COP(=O)(O)O`, the max activation was 11.6% (inactive).

With `COC(=O)[C@H]1[C@H]2C[C@@H]3c4[nH]c5ccccc5c4CCN3C[C@H]2C[C@@H](OC(=O)c2cc(OC)c(OC)c(OC)c2)[C@@H]1OC`, the max activation is -18.7% (inactive).

For the compound `CCC(=O)OCC(=O)[C@@]1(OC(=O)CC)[C@H](C)C[C@H]2[C@H]3[C@H]([C@@H](O)C[C@@]21C)[C@@]1(C)C=CC(=O)C=C1C[C@H]3Cl`, the Potency was 3.98 µM (active).
